Experimental data: PubChem BioAssay (NCI)
About 79,000 compounds went through this panel and 15% of them were active in at least one assay; those are over-represented in the sample as a whole. Unmarked numbers belong to inactive results. Cut-off read from the data, not from the text of the source: active = growth inhibition above about 70%; inactive = the rest.

Assay: NCI Yeast Anticancer Drug Screen. Data for the wt1 strain (AID 149);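 note: 0% = growth of vehicle-treated wt1 cultures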
Conditions: S. cerevisiae wt1 strain (SPY 50644) growth inhibition; at 1.2 µM; stronger effect = higher value
In short: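 Growth inhibition read against vehicle controls after compound exposure of the wt1 yeast strain.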

| Structure (SMILES) | growth inhibition [%] |
| --- | --- |
| CCN(CC)CC[n+]1ccc2c(C)c3[nH]c4ccc(O)cc4c3c(C)c2c1 | 0 |
| O=[n+]1c2ccc(Cl)cc2n([O-])c2ccc(Cl)cc21 | -2 |
| CCOP(=O)(OCC)C(Cc1ccccc1)N=C(c1ccccc1)c1ccccc1 (stereo not drawn) | -18 |
| CC[C@@]1(O)C(=O)OCc2c1cc1n(c2=O)Cc2cc3c(N)cccc3nc2-1 | 22 |
| COC1C=COC2(C)Oc3c(C)c(O)c4c(c3C2=O)/C(=N/C2CCC(O)OC2C)C=C(NC(=O)/C(C)=C\C(=O)C2CC2C(O)C(C)C(O)C(C)C(OC(C)=O)C1C)C4=O (stereo not drawn) | 0 |
| COc1cc2c(c(OC)c1OC)-c1c(cc3c(c1OC)OCO3)CC(C)C(C)(O)C2OC(=O)c1ccccc1 (stereo not drawn) | -16 |
| O=c1ssc2ncccc12 | 2 |
| O=C1C2C(C(=O)N1c1ccc(OCc3ccccc3)cc1)C1c3ccccc3C2C2CCCCN21 (stereo not drawn) | -6 |
| COc1ccc(-c2cn(-c3ccc(I)cc3)c3ncnc(N)c23)cc1 | -4 |
| CCOC(=O)C(NC(=O)c1ccccc1)(N1CCN(c2cc3c(cc2F)c(=O)c(C(=O)O)cn3C2CC2)CC1)C(F)(F)F (stereo not drawn) | -2 |
| C/C(=N\O)C1CC2C=C(C#N)C1N(Cc1ccccc1)C2 (stereo not drawn) | 0 |
| CC/C(=C(\c1ccccc1)c1ccc(OCCN(C)C)cc1)c1ccccc1 | 8 |
| COc1ccccc1N=NC(C(=O)c1ccccc1)C(=O)c1ccccc1 | 6 |
| CC(O)C(O)C(O)C(/C=N\Nc1ccccc1)=N/Nc1ccccc1 (stereo not drawn) | 4 |
| COc1ccc(/C=C2\SC(=S)N(/C=C/c3nc4ccccc4[nH]c3=O)C2=O)cc1OC | 3 |
| N#CN=Nc1cc(Cl)c(N=NC#N)cc1Cl | -6 |
| Cc1ccc(S(=O)(=O)Oc2cc(Cl)c(Cl)cc2Cl)cc1 | -2 |
| c1ccc2c(c1)Oc1cccc3cccc-2c13 | -11 |
| O=C(c1ccc(Cl)cc1Cl)C(Cl)Cl | -1 |
| CC(C)C1=CCC2C(=C1)CCC1C(C)(C(=O)O)CCCC21C (stereo not drawn) (tested in a mixture with another compound) | 11 |

| Structure (SMILES) | growth inhibition [%] |
| --- | --- |
| COc1cc(/C=C2\CCc3ccccc3C2=O)cc(OC)c1OC | 9 |
| CC(=O)[O][Bi]([c]1ccccc1)[c]1ccccc1 | 2 |
| S=C(N/N=C/c1ccccn1)Nc1ccc(Cl)cc1 | -7 |
| COc1cc(CC2CC(c3ccc4c(c3)OCO4)OC2=O)cc(OC)c1OC (stereo not drawn) | -2 |
| CNC1C(OC2C(OC3C(O)C(O)C(N=C(N)N)C(O)C3N=C(N)N)OC(C)C2(O)CO)OC(CO)C(O)C1O (stereo not drawn) | 4 |
| NNC(=O)CCc1ccc2ccc3ccccc3c2c1 | 1 |
| Oc1ccc2ccccc2c1C(c1ccc(Cl)cc1)c1c(O)ccc2ccccc12 | 15 |
| CCCCN(CCCC)CCSc1ccc(Cl)cc1 | -1 |
| CCC(C)COC(=O)c1ccc(N=Cc2ccc(C=Nc3ccc(C(=O)OCC(C)CC)cc3)cc2)cc1 (stereo not drawn) | -1 |
| CC1(C)C(=O)OC(n2cc(F)c(=O)[nH]c2=O)C1=O (stereo not drawn) | -39 |
| O=[N+]([O-])CC(SCc1ccccc1)c1ccc2c(c1)OCO2 (stereo not drawn) | 23 |
| COc1cc2c(cc1[N+](=O)[O-])C(=O)C(Br)(Br)CCC2 | 38 |
| OCC1OC(OCC(O)C(O)C(O)C(/C=N/Nc2ccccc2)=N/Nc2ccccc2)C(O)C(O)C1O (stereo not drawn) | 4 |
| COc1ccc(N=C2C(=O)Nc3ccc(Br)cc32)cc1 | 8 |
| Cn1c(=O)c2ccccc2c2ccccc21 | -5 |
| CC[n+]1ccc2c(C)c3[nH]c4ccc(O)cc4c3c(C)c2c1 | -13 |
| CC(=O)ON1C(=O)c2cccc3cccc(c23)C1=O | 6 |
| COc1ccc2ccc3ccccc3c2c1C=O | -3 |
| OC1CCCc2c1cc1ccc3cccc4ccc2c1c34 (stereo not drawn) | -2 |

Same assay, conditions: S. cerevisiae wt1 strain (SPY 50644) growth inhibition; at 3.7 µM; stronger effect = higher value

| Structure (SMILES) | growth inhibition [%] |
| --- | --- |
| CCN(CC)CC[n+]1ccc2c(C)c3[nH]c4ccc(O)cc4c3c(C)c2c1 | -1 |
| O=[n+]1c2ccc(Cl)cc2n([O-])c2ccc(Cl)cc21 | 2 |
| CCOP(=O)(OCC)C(Cc1ccccc1)N=C(c1ccccc1)c1ccccc1 (stereo not drawn) | -28 |
| CC[C@@]1(O)C(=O)OCc2c1cc1n(c2=O)Cc2cc3c(N)cccc3nc2-1 | 13 |
| COC1C=COC2(C)Oc3c(C)c(O)c4c(c3C2=O)/C(=N/C2CCC(O)OC2C)C=C(NC(=O)/C(C)=C\C(=O)C2CC2C(O)C(C)C(O)C(C)C(OC(C)=O)C1C)C4=O (stereo not drawn) | 0 |
| COc1cc2c(c(OC)c1OC)-c1c(cc3c(c1OC)OCO3)CC(C)C(C)(O)C2OC(=O)c1ccccc1 (stereo not drawn) | -26 |
| O=c1ssc2ncccc12 | -2 |
| O=C1C2C(C(=O)N1c1ccc(OCc3ccccc3)cc1)C1c3ccccc3C2C2CCCCN21 (stereo not drawn) | -7 |
| COc1ccc(-c2cn(-c3ccc(I)cc3)c3ncnc(N)c23)cc1 | -4 |
| CCOC(=O)C(NC(=O)c1ccccc1)(N1CCN(c2cc3c(cc2F)c(=O)c(C(=O)O)cn3C2CC2)CC1)C(F)(F)F (stereo not drawn) | -1 |
| C/C(=N\O)C1CC2C=C(C#N)C1N(Cc1ccccc1)C2 (stereo not drawn) | 4 |
| CC/C(=C(\c1ccccc1)c1ccc(OCCN(C)C)cc1)c1ccccc1 | -8 |
| COc1ccccc1N=NC(C(=O)c1ccccc1)C(=O)c1ccccc1 | 3 |
| CC(O)C(O)C(O)C(/C=N\Nc1ccccc1)=N/Nc1ccccc1 (stereo not drawn) | 9 |
| COc1ccc(/C=C2\SC(=S)N(/C=C/c3nc4ccccc4[nH]c3=O)C2=O)cc1OC | 5 |
| N#CN=Nc1cc(Cl)c(N=NC#N)cc1Cl | -5 |
| Cc1ccc(S(=O)(=O)Oc2cc(Cl)c(Cl)cc2Cl)cc1 | -4 |
| c1ccc2c(c1)Oc1cccc3cccc-2c13 | 1 |
| O=C(c1ccc(Cl)cc1Cl)C(Cl)Cl | -6 |
| CC(C)C1=CCC2C(=C1)CCC1C(C)(C(=O)O)CCCC21C (stereo not drawn) (tested in a mixture with another compound) | 15 |

| Structure (SMILES) | growth inhibition [%] |
| --- | --- |
| COc1cc(/C=C2\CCc3ccccc3C2=O)cc(OC)c1OC | 3 |
| CC(=O)[O][Bi]([c]1ccccc1)[c]1ccccc1 | 11 |
| S=C(N/N=C/c1ccccn1)Nc1ccc(Cl)cc1 | -5 |
| COc1cc(CC2CC(c3ccc4c(c3)OCO4)OC2=O)cc(OC)c1OC (stereo not drawn) | -3 |
| CNC1C(OC2C(OC3C(O)C(O)C(N=C(N)N)C(O)C3N=C(N)N)OC(C)C2(O)CO)OC(CO)C(O)C1O (stereo not drawn) | -4 |
| NNC(=O)CCc1ccc2ccc3ccccc3c2c1 | 3 |
| Oc1ccc2ccccc2c1C(c1ccc(Cl)cc1)c1c(O)ccc2ccccc12 | -17 |
| CCCCN(CCCC)CCSc1ccc(Cl)cc1 | 7 |
| CCC(C)COC(=O)c1ccc(N=Cc2ccc(C=Nc3ccc(C(=O)OCC(C)CC)cc3)cc2)cc1 (stereo not drawn) | -4 |
| CC1(C)C(=O)OC(n2cc(F)c(=O)[nH]c2=O)C1=O (stereo not drawn) | -43 |
| O=[N+]([O-])CC(SCc1ccccc1)c1ccc2c(c1)OCO2 (stereo not drawn) | 36 |
| COc1cc2c(cc1[N+](=O)[O-])C(=O)C(Br)(Br)CCC2 | 50 |
| OCC1OC(OCC(O)C(O)C(O)C(/C=N/Nc2ccccc2)=N/Nc2ccccc2)C(O)C(O)C1O (stereo not drawn) | 17 |
| COc1ccc(N=C2C(=O)Nc3ccc(Br)cc32)cc1 | 15 |
| Cn1c(=O)c2ccccc2c2ccccc21 | -8 |
| CC[n+]1ccc2c(C)c3[nH]c4ccc(O)cc4c3c(C)c2c1 | 7 |
| CC(=O)ON1C(=O)c2cccc3cccc(c23)C1=O | 17 |
| COc1ccc2ccc3ccccc3c2c1C=O | -5 |
| OC1CCCc2c1cc1ccc3cccc4ccc2c1c34 (stereo not drawn) | -10 |
